The record followed here is PubChem BioAssay (NCATS).

Molecules are shown by their SMILES. Where “and” joins values, the source holds several entries; their conditions need not be identical. Equal entries are not always repeated. Records with an inconclusive call do not appear. Calls of active or inactive are those of the source. Unless noted, calls come from the whole dose curve; as a rule, active = well fitted curve in the direction sought with a large enough effect; inconclusive = small, poorly fitted or top-dose-only effect, or another doubt; inactive = no such curve, though single readings can be large; an effect the other way counts as inactive or inconclusive.

Assay [1] addresses Arylsulfatase A (Homo sapiens) (UniProt P15289). Kind of assay: qHTS screen for enhancers of Arylsulfatase A (ASA1): LOPAC Validation Assay (AID 720538). In a few lines:
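Read-out: fluorescence at Ex=525/Em=598 nm after 1N NaOH final stop. Patient fibroblasts carrying ASA-I179S had 48h compound exposure, then 14h room-temperature pNCS hydrolysis (0.5mM final) in lysis buffer. Signal increase = enhanced activity.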

Assay [2] is described as follows: qHTS for compounds that reverse cellular toxicity of Amyloid beta (A-beta) peptide in yeast: LOPAC Validation Assay (AID 720559).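 Note: plate controls were DMSO for no effect and equimolar ferric chloride plus clioquinol rescue for full effect.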 In a few lines: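 OD600 growth readout after 48 hr at 30 C; A-beta-toxic yeast plus pinned compounds in medium. Normalization: DMSO = negative, equimolar FeCl3 + clioquinol = positive.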
(In general: Quantitative high-throughput screening tests each substance at several concentrations.)

Assay [3] in a line: qHTS for Activators of Parkin Expression: LOPAC Validation Assay (NLuc Reporter) (AID 720572). Summed up:
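Compound effects on Parkin promoter activity were measured as NanoLuc luminescence after 24 h at 37 C. The neuronal reporter line also carried FLuc, which was read first. LOPAC compounds were tested at 7 concentrations, with normalization to DMSO (0%) and positive control (100%).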

For assay [4], the target named is T1, Hexokinase-4 (Homo sapiens) + Glucokinase regulatory protein (Homo sapiens) (UniProt P35557+Q14397). In words: qHTS assay for inhibitors of recombinant human GCK-GKRP interaction: Diaphorase-coupled assay (AID 743205). Summed up: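 Resorufin fluorescence (525/590 nm), read each minute over 30 min, reports GCK activity coupled via G6PDH and diaphorase. Reaction: 10 nM GST-GCK, 10 nM FLAG-GKRP, 5 mM glucose, 0.4 mM ATP, 0.15 mM NADP+, 0.1 mM resazurin.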

For assay [5], the target named is T1, Hexokinase-4 (Homo sapiens) + Glucokinase regulatory protein (Homo sapiens). In words: qHTS assay for inhibitors of recombinant human GCK-GKRP interaction: ADP-Glo assay (AID 743206).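 Note: plate controls were DMSO plus enzyme for no effect and no enzyme for full effect.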 In a few lines: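 Pin-transferred compounds meet a 15 nM GST-GCK/15 nM FLAG-GKRP/2 uM S6P mix (dispense concentrations). ATP is then added to 0.4 mM final with 5 mM glucose, and the reaction runs 60 min at room temperature. ADP is quantified luminescently.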

The target is the same in assay [6]. In words: qHTS assay for inhibitors of recombinant human GCK-GKRP interaction: HTRF assay (AID 743207).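 Note: 0% = DMSO with GCK present and -100% = DMSO wells lacking GCK.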 Summed up:
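HTRF read-out (ex 320 nm; 615/665 nm emission) after 60 min RT equilibration of 5 nM GST-GCK, 5 nM FLAG-GKRP, 2 uM S6P, compound and anti-FLAG/anti-GST detection antibodies; signal normalized between DMSO wells with and without GCK.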

Assay [7] is described as follows: qHTS profiling of the MIPE4 collection as inhibitors of Plasmodium falciparum (3D7) proliferation (AID 743344; call rule not given here;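 note: scaled between DMSO vehicle wells and 0.29 µM artemisinin as full inhibition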). The conditions noted are these: P. falciparum 3D7 in erythrocytes, SYBR Green DNA fluorescence, 72 h; at 28.5 µM (top of the series) unless noted. Summed up:
(§1)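 Parasite DNA was quantified by SYBR Green I fluorescence (ex 485, em 535 nm) after overnight lysis in saponin/Triton buffer at room temperature. Cultures at 0.3% parasitemia and 2.5% hematocrit were first exposed to compound for 72 h at 37 C; signals were normalised to artemisinin (0.29 uM) and vehicle wells.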

Assay [8] is described as follows: qHTS profiling of the MIPE4 collection as inhibitors of Plasmodium falciparum (DD2) proliferation (AID 743345; call rule not given here). The following applies: P. falciparum Dd2 in erythrocytes, SYBR Green DNA, 72 h; at 28.5 µM (top of the series) unless noted. Summed up:
as §1

The nature of assay [9]: qHTS profiling of the MIPE4 collection as inhibitors of Plasmodium falciparum (DD2) proliferation (Rep 2) (AID 743346; call rule not given here). The following applies: P. falciparum Dd2 in erythrocytes, SYBR Green DNA, 72 h; at 28.5 µM (top of the series) unless noted. In a few lines:
as §1

Assay [10] in a line: qHTS for Activators of Parkin Expression: LOPAC Validation Assay (FLuc Reporter) (AID 720573). In a few lines:
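FLuc luminescence read-out from a neuronal line expressing a Parkin-promoter-driven coincidence reporter. Cells treated 24 h at 37 C, 5% CO2 with compounds at 7 concentrations; signal increase normalized to DMSO and positive control.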

Assay [11] in a line: qHTS Assay for Identifying Gametocytocidal Compounds (AID 743244).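 For max response: % is set by controls: 0 for no effect and ±100 for the full control effect; actives lower the fluorescent signal which means gametocytes are killed.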 Note: potency is the fitted concentration of half-maximal effect. The conditions noted are these: P. falciparum 3D7 stage III-V gametocytes, alamarBlue, 72 h; max response: stronger effect = lower value. Summed up:
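Late gametocytes (III–V), P. falciparum 3D7; 72 h drug, then 24 h alamarBlue; resazurin reduction read by fluorescence.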

Assay [12] can be described thus: qHTS assay for small molecule agonists of the antioxidant response element (ARE) signaling pathway measured by Nrf2-dependant transcriptional activity (AID 720636; active = well fitted curve in the direction sought with a large enough effect in the repeat runs; an effect the other way counts as inactive or inconclusive;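 note: HepG2 cells with an ARE-driven luciferase reporter; % of control where 0% means no effect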). In a few lines:
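HepG2 ARE-luc reporter line, 1% dialyzed FBS; 6 hr attachment at 37 C, compound pinned in, 16 hr at 37 C/5% CO2; ONE-Glo, 30 min RT, luminescence read.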

A short description of assay [13]: qHTS assay for small molecule agonists of the antioxidant response element (ARE) signaling pathway measured by Nrf2-dependant transcriptional activity - cell viability counter screen (AID 720653; active = well fitted curve in the direction sought with a large enough effect in the repeat runs; an effect the other way counts as inactive or inconclusive; note: % is set by controls: 0 for no effect and ±100 for the full control effect). The conditions noted are these: ARE-bla HepG2 viability, CellTiter-Glo ATP luminescence, 16 h; max response: stronger effect = lower value. In a few lines:
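Cytotoxicity counter screen: intracellular ATP quantified by CellTiter-Glo luminescence in the same ARE-bla HepG2 plates, after 16 h compound exposure and a 2 h beta-lactamase substrate step.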

Assay [14] can be described thus: qHTS assay for cell viability of HEK293 cells (AID 743288). Note: % is set by controls: 0 for no effect and ±100 for the full control effect; nearly all actives have a fitted effect of over 50% in size. The conditions noted are these: ATP luminescence (CellTiter-Glo), 18 h; max response: stronger effect = lower value. Summed up:
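ATP luminescence (CellTiter-Glo) reports metabolically competent cell number after parental HEK293 cells, 2,000/well, were treated with DMSO-dissolved compounds for 18 h at 37 C; reagent incubation 30 min, room temperature.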

A short description of assay [15]: qHTS assay for cell viability of the p53RE-bla HCT-116 cell line (AID 743292). Note: % is set by controls: 0 for no effect and ±100 for the full control effect; nearly all actives have a fitted effect of over 55% in size. Summed up:
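Luminescent ATP quantitation (CellTiter-Glo) served as the viability read-out; reagent was added after 16 h compound exposure at 37 C and read after 30 min at room temperature. Cells: p53RE-bla HCT-116, 4,000 per well.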

Assay [16] can be described thus: qHTS profiling for inhibitors of Plasmodium falciparum (3D7) proliferation (AID 743322; call rule not given here;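 note: infected erythrocytes exposed to compound for 72 h before lysis; 100% = DMSO vehicle wells and 0% = 0.29 µM artemisinin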). The conditions noted are these: P. falciparum 3D7 proliferation, at 28.7 µM (top of the series). In a few lines:
as §1

A short description of assay [17]: qHTS profiling for inhibitors of Plasmodium falciparum (DD2) proliferation (AID 743323; call rule not given here). The following applies: at 28.7 µM (top of the series), lower = more inhibition. Summed up:
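SYBR Green fluorescence (ex 485, em 535 nm) of lysed cultures gives parasite DNA content; wells normalized to artemisinin (0.29 uM) and DMSO controls. Infected red cells: 0.3% parasitemia, 2.5% hematocrit, 72 h, 37 C.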

Assay [18] in a line: qHTS assay for small molecule antagonists of the retinoid-related orphan receptor gamma (ROR-gamma) signaling pathway - cell viability counter screen (AID 720652; active = well fitted curve in the direction sought with a large enough effect in the repeat runs; an effect the other way counts as inactive or inconclusive;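 note: CHO reporter cells with doxycycline-induced ROR-gamma expression; compound exposure lasted 16 hr before ATP read; % is set by controls: 0 for no effect and ±100 for the full control effect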). In a few lines:
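Steps: seed CHO cells bearing TET-inducible ROR and ROR response element-luciferase; rest 5 hr at 37 C; add compound, then doxycycline; incubate 16 hr; add CellTiter-Glo and read luminescence as ATP-based viability.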

T1 sequence (P35557 whole entry, looked up): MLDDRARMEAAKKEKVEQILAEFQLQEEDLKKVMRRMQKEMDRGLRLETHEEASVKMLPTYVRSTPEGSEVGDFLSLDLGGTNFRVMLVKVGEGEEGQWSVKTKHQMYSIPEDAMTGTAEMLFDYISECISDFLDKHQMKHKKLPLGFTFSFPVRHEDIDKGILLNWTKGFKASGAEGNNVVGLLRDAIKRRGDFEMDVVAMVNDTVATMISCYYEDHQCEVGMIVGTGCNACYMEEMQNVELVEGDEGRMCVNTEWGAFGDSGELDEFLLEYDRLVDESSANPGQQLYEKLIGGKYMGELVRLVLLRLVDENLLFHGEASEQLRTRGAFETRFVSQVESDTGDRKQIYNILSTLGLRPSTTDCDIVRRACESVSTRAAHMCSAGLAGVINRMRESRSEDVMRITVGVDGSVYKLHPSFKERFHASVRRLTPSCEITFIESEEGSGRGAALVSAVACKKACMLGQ
T1 sequence (Q14397 whole entry, looked up): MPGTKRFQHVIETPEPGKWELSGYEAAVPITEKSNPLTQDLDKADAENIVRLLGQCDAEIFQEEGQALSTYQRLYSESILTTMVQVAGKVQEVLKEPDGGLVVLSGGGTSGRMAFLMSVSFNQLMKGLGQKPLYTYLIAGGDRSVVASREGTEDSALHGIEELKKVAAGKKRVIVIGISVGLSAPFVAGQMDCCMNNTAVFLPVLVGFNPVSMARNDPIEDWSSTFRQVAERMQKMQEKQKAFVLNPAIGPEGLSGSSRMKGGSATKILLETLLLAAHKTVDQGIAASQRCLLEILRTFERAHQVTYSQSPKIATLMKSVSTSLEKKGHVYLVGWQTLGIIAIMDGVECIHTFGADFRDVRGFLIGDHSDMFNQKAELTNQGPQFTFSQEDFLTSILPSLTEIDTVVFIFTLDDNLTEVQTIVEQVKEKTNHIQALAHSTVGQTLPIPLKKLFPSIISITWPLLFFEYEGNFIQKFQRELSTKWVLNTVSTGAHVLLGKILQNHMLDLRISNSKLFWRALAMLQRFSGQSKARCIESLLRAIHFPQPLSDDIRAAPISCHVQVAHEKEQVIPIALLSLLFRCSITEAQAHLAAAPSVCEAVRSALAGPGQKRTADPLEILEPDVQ
Arylsulfatase A (Homo sapiens), sequence (P15289 whole entry, looked up): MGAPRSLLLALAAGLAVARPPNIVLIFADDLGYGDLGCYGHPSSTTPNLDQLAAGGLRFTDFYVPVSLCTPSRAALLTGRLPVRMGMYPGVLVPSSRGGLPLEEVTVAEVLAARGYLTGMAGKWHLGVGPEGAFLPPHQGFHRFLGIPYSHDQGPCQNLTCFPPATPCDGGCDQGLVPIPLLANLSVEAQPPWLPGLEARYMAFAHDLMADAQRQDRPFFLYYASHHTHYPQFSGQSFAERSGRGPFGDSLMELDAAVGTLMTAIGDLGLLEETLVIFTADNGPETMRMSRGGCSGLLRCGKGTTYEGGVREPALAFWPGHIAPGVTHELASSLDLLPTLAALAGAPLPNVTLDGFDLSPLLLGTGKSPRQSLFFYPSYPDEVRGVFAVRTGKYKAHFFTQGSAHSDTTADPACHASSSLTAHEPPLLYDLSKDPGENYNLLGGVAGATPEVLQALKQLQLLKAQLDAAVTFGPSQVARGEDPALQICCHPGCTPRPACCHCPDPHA

On to `CNCCCC12CCC(c3ccccc31)c1ccccc12`, for which the Potency entry in [1], in assay [4], in assay [5] and in assay [6] was “inactive” throughout. The compound was classed as inactive in assay [2] and in assay [3]. In [7], the parasite growth, % of DMSO control worked out at 16.9%. In assay [8], this compound showed a parasite growth remaining, % of DMSO control (lower = more inhibition) of 21.8%. In assay [9], this compound returned a parasite growth, % of control (lower = inhibition) of 21.9%.

With `Cc1cnc(C(=O)NCCc2ccc(S(=O)(=O)NC(=O)NC3CCCCC3)cc2)cn1`, the call in [2] and in [3] was inactive. Besides, the Potency entry in [10], in assay [4], in [5] and in assay [6] was “inactive” in each case. In addition, the max response in assay [11] was 32.6% (inactive) and 12.5% (inactive). In assay [7], this compound displayed a parasite growth, % of DMSO control of 7.98%. Besides, the parasite growth remaining, % of DMSO control (lower = more inhibition) in assay [8] was found to be 12.7%. In assay [9], this compound displayed a parasite growth, % of control (lower = inhibition) of 9.38%.

For the compound `CN(C)CCOC(c1ccccc1)c1ccccc1`, the result in assay [2], in assay [3] and in [12] was inactive. Moreover, the Potency entry in assay [10], in [4], in assay [5], in assay [6] and in assay [15] was “inactive” throughout. Further, the max response in assay [13] was -12% (inactive); in assay [11], -13.8% (inactive) and 10.9% (inactive); in assay [14] it was -15% (inactive). In addition, the remaining parasite growth % (stronger effect = lower value) in assay [16] is 85.5%. In assay [17], this compound gave an activity, percent of control of 32.1%. The compound also showed a parasite growth, % of DMSO control in assay [7] of 90.6%. Further, the parasite growth remaining, % of DMSO control (lower = more inhibition) in assay [8] was determined as 39.2%. This compound also gave a parasite growth, % of control (lower = inhibition) in assay [9] of 41.2%.

Regarding `CCCCc1oc2ccccc2c1C(=O)c1cc(I)c(OCCN(CC)CC)c(I)c1`, the call in assay [2] and in assay [3] was inactive. Besides, the Potency result in assay [10], in assay [4], in assay [5] and in assay [6] was “inactive” in each case. This compound also returned a parasite growth, % of DMSO control in assay [7] of 6.22%. Further, the parasite growth remaining, % of DMSO control (lower = more inhibition) in [8] came out at 6.54%. The compound further displayed a parasite growth, % of control (lower = inhibition) in assay [9] of 19.3%.

In the case of `Nc1c2c(nc3ccccc13)CCCC2`, the compound was classed as inactive in [2], in assay [3] and in [12]. The Potency entry in assay [18], in assay [4], in assay [5], in assay [6] and in assay [15] was “inactive” throughout. In addition, the max response in assay [13] was -10.2% (inactive); in [14], -20.1% (inactive). In [11], the Potency was 8.91 µM (active). The parasite growth, % of DMSO control in assay [7] was 7.17%. In [8], this compound registered a parasite growth remaining, % of DMSO control (lower = more inhibition) of 15.1%. Moreover, the parasite growth, % of control (lower = inhibition) in assay [9] was determined as 10.3%.

`CC(C)NCC(O)COc1ccc(CCOCC2CC2)cc1` (configuration not stated): the call in [2] and in [3] was inactive. Moreover, the Potency result in [10], in assay [4] and in [5] was “inactive” in each case. In addition, in assay [11], the max response was -0.0756% (inactive) and 27.3% (inactive). In assay [7], this compound showed a parasite growth, % of DMSO control of 77%. The compound also came in with a parasite growth remaining, % of DMSO control (lower = more inhibition) in assay [8] of 89.8%. For the same compound, the parasite growth, % of control (lower = inhibition) in assay [9] came out at 46.9%.

Consider `CN1CCN2c3ccccc3Cc3ccccc3C2C1` (configuration not stated), for which the compound was classed as inactive in [2] and in assay [3]. In addition, the Potency result in assay [10], in assay [4], in assay [5] and in assay [6] was “inactive” each time. In addition, the max response in assay [11] was 25.6% (inactive). The same compound showed a parasite growth, % of DMSO control in [7] of 56.9%. In assay [8], this compound registered a parasite growth remaining, % of DMSO control (lower = more inhibition) of 60.5%. This compound also displayed a parasite growth, % of control (lower = inhibition) in [9] of 44.9%.

With `COc1cc2nc(N3CCN(C(=O)C4COc5ccccc5O4)CC3)nc(N)c2cc1OC` (configuration not stated), the outcome in assay [2] and in [3] was inactive. For the same compound, the Potency result in assay [10], in assay [4], in [5] and in assay [6] was “inactive” throughout. The max response in assay [11] is 2.28% (inactive). For the same compound, the parasite growth, % of DMSO control in [7] stood at 5.44%. In addition, the parasite growth remaining, % of DMSO control (lower = more inhibition) in [8] was 9.25%. The compound further came in with a parasite growth, % of control (lower = inhibition) in assay [9] of 11.1%.
